# Results: PubChem BioAssay (NCI)
# About 83,000 compounds went through this panel and 20% of them were active in at least one assay; those are over-represented in the sample as a whole.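 Percent growth is the endpoint: 0 to 100 indicates growth inhibition (40 means 60% inhibition), 0 means no net growth, and negative values indicate cell death.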 Values without a mark were called inactive. Activity calls are given as the source filed them.
# Test system: MCF7 breast
# Assay: NCI-60 one-dose screen, 48 h (100 = growth as untreated, 0 = no growth, -100 = all killed)
# Details: 10 µM unless noted
# Protocol: Growth inhibition of the MCF7 human tumor cell line is measured as a screen for anti-cancer activity. Cells are grown in 96 well plates and exposed to the test compound for 48 hours. Compounds are tested at a single concentration, which is 10^-5 M for most compounds. The reported endpoint is percent growth (GI% or GIPRCNT), where numbers from 0 - 100% represent growth inhibition, and numbers from -100% - 0 represent cell death. For example, a value of 40 represents 60% growth inhibition. A value of 0 means no net growth occurred over the course of the experiment. A value of -40 indicates 40% of cells at the beginning of the experiment died by the end of the experiment. A value of -100 means all cells are dead at the end of the experiment.
# NCI-60 Human Tumor Cell Lines Screen was performed using the standard one-dose NCI protocol, which is described in more detail at https://dtp.cancer.gov/discovery_development/nci-60/default.htm.
# Compounds with GIPRCNT values below 10 were considered active. Activity score was based on GIPRCNT using the following formula: […]
# Score is 0 for GIPRCNT values of 100 or above, 50 for GIPRCNT values of 0, and 100 for GIPRCNT values of -100.
row,SMILES,growth
1,[Cl][Ru].c1ccc(-c2cccc(-c3ccccn3)n2)nc1.c1ccc(-c2ccnc3c2ccc2c(-c4ccccc4)ccnc23)cc1,9.54% (active)
2,O=C(CCN1C(=O)/C(=C/c2ccccc2F)SC1=S)N1CCOCC1,30.1%
3,CN(C)CCCOc1c2ccc(Cl)cc2nc2c1oc1ccccc12,-18.6% (active)
4,CNC(=O)c1cc(-c2ccc(NC(=O)Nc3ccc(N4CCOCC4)c(C(F)(F)F)c3)cc2)nc2cccnc12,12.3%
5,CCOC(=O)c1c(Nc2ccccc2)nn2c(N)c(C#N)c(-c3ccccc3)nc12,60.1%
6,CS(=O)(=O)Nc1ccc(-c2nn(-c3ccc(S(C)(=O)=O)cc3)cc2/C=C/C(=O)c2ccc(NC(=O)CO[N+](=O)[O-])cc2)cc1,94.5%
7,COc1ccc(/C=N/Nc2ccnc3cc(Cl)ccc23)cc1Cl,-12.2% (active)
8,CSCCC(C(=O)O)N1C(=O)/C(=C/c2ccc(O)c(O)c2)SC1=S (stereo not given),93.4%
9,CCOC(=O)c1sc(NCC(=O)Nc2cccc([N+](=O)[O-])c2)c(C(=O)OCC)c1C,-4.78% (active)
10,O=C(Nc1nc2ccc(O)cc2s1)c1cccc(C(F)(F)F)c1,73.7%
11,Cn1ccnc1C(=O)/C=C/c1ccc(NC(=O)Nc2ccc(F)cc2)cc1,10.3%
12,C/C(=N/NC(N)=S)c1ccc(Nc2nc(SCC(C)C)nc(-c3ccc(F)cc3)c2C#N)cc1,0.17% (active)
13,COC(=O)C(Cc1ccccc1)NS(=O)(=O)/N=C1\NC(=O)NC1=C(Cl)Cl (stereo not given),29.1%
14,O=C1Nc2cc(Cl)ccc2/C1=C\c1ccc(OCc2ccc(Br)cc2F)cc1,9.35% (active)
15,OC1CCN(CCCOc2c3ccccc3nc3c2oc2ccccc23)CC1,0.978% (active)
16,COc1ccc([C@@H]2c3[nH]c4ccccc4c3CC3C(=O)N(C4CCN(Cc5c(F)cccc5F)CC4)CC(=O)N32)c(OC)c1 (stereo not given in full),42.4% [5.26 µM]
17,C=C1CC[C@H]2[C@@](C)(CCC3OC(c4ccc(OCc5cn(C6CC(OC(C)=O)C(OC(C)=O)C(COC(C)=O)O6)nn5)cc4)OC[C@]32C)[C@@H]1/C=C/C1=CCOC1=O (stereo not given in full),44.4%
18,Fc1ccc(-c2nc(C(Cl)Cl)nc3cc(-c4ccccc4)nn23)cc1,21.5%
19,O=C(CSc1nccc(=O)[nH]1)Nc1ccc(-c2nc3ccccc3[nH]2)cc1,103%
20,Cc1ccccc1NC(=O)/C=C/c1ccc(OCCOc2ccc3c(C)cc(=O)oc3c2)cc1,85.7%

row,SMILES,growth
1,COc1cc(/C=C/C(=O)c2cc(OC)c(OC)c(OC)c2)ccc1Oc1nc(NCCO)nc(N2CCOCC2)n1,8.4% (active)
2,NS(=O)(=O)c1ccc(Nc2nc(SCC(=O)c3ccc(Cl)cc3)nc3ccccc23)cc1,83%
3,COc1ccccc1C(=O)CSc1nc(Nc2ccc(S(N)(=O)=O)cc2)c2ccccc2n1,44.6%
4,O=C(CSc1nc2sc3c(c2c(=O)n1-c1ccc(Cl)cc1)CCCC3)NNC(=O)Nc1ccc(Cl)c(C(F)(F)F)c1,18.6%
5,CN1C(=S)N(C)C2C1NN=C1SC(c3ccccc3)=CC(=O)N12 (stereo not given),96.1%
6,C/C(=C(/c1ccc(Cl)cc1)c1ccc(OCCN)cc1)c1ccc(C)cc1,102%
7,CC1=C(C)C(=O)C(Nc2cccc(C(F)(F)F)c2)=C(Cl)C1=O,35.4%
8,Fc1ccc(-c2cc3nc(C(Cl)Cl)nc(-c4ccc(Cl)cc4)n3n2)cc1,16.5%
9,COc1cc(OC)c(C2C(Cl)C(=O)N2Nc2ncnc3ccccc23)cc1OC (stereo not given),83%
10,N#Cc1nc(-c2ccccc2)oc1S(=O)(=O)N1CCN(CCc2ccccn2)CC1,28%
11,CC(C)(C)Nc1nc2c(OCCc3ccccc3)cccn2c1-c1ccccc1Cl,-10.6% (active)
12,Cc1c(Nc2nnc(SCC(=O)Nc3sc4c(c3C#N)CCCC4)s2)c(=O)n(-c2ccccc2)n1C,93.5%
13,CC(C)(C)Nc1nc2c(OCCc3ccccc3)cccn2c1-c1ccc(Cl)cc1,0.0476% (active)
14,O=C(c1ccc(Cl)cc1)C1[C@H](c2ccc(Cl)cc2)[C@@H](c2ccccc2)NC12C(=O)Nc1ccc(Br)cc12 (stereo not given in full),15.8%
15,CN1CCN(Cc2ccc(NC(=O)c3cncc(C#Cc4cnc5[nH]ncc5c4)c3)cc2C(F)(F)F)CC1,52.6%
16,CCN1C(=S)N(CC)C2C1N=C(SC)N2/N=C/C=C/c1ccccc1[N+](=O)[O-] (stereo not given),76.9%
17,CN(C)c1ccc(/C=c2\sc3nc4ccccc4n3c2=O)cc1,70.3%
18,N#Cc1ccc(/C=N/NC(=O)c2[nH]c3ccc(Br)cc3c2-c2ccccc2)s1,5.58% (active)
19,CN(C)CCCOc1c2ccccc2nc2c1oc1ccc(Cl)cc12,-16.6% (active)
20,O=C1Nc2ccccc2Oc2ccc(S(=O)(=O)CC3CO3)cc21 (stereo not given),18.1%
